Reference: PubChem BioAssay AID1347426 (Functional Genomics Laboratory (NCATS/FGL), 2020)
Hit rate of the full screen: of about 31,000 sequences, about 1,400 (4.5%) were called active. The entries come from a sample that favours actives as a whole. Unmarked numbers belong to inactive results.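 Rule for the calls: active = median seed-adjusted z-score above 1 or below -1; inactive = the rest.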

Assay: Novel Modifiers of Survival Motor Neuron (SMN) Protein: Gene Identification via Genome-wide siRNA Screen;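 note: luminescence tracks full-length SMN protein made from the SMN2 reporter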
Conditions: HEK293T SMN2-luciferase reporter, siRNA knockdown, 72 h; actives lie on both sides
Procedure, shortened: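 Genome-wide siRNA screen (10418 genes, 3 siRNAs each, 1 pmol per well) by reverse transfection in HEK293T cells stably carrying an SMN2-luciferase reporter; luminescence after 72 hours, normalized to negative-control siRNA, log10-transformed, MAD-scored.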

| Sequence | median seed-adjusted z-score |
| --- | --- |
| AGGGAGCAAAUGAACCUGATT against VIP | 1.52 (active) |
| GAUUGAUGGGUGUAAGAAATT against SMS | 0.186 |
| GCAUUACAGUCUGAAUUGATT against PTPDC1 | -0.191 |
| CCAGGCUAUUUGUACCGAUTT against CCR6 | 0.103 |
| GCCCAUUACUUUACCACUUTT against METTL4 | 0.244 |
| CUUCCUUCGUCUUCACCUATT against FOS | 0.343 |
| CCGGCAAGAUUAUCGAGUATT against HCFC1 | 1.47 (active) |
| CCGUGUUCAUUCCUUUUCATT against ZFP41 | 0 |
| GGAAAAAUAUCCAGCAAAATT against UBE2E2 | -1.77 (active) |
| GAACAUCGUUAUAAGUUGATT against CNTN3 | 0.732 |
| GGAUGUUCGUCAUAUUGAATT against IRAK3 | 0.155 |
| GCAACAUCCUGGUUUUCGATT against LRP2 | -0.512 |
| GCUCAUUCCAGGUCAAUCATT against MLL3 | -0.248 |
| CAUGAACCCUUGGUAGAUATT against TBRG1 | -1.47 (active) |
| GGAGUCAAGUGAAGCAGAATT against L3MBTL2 | -0.312 |
| CAAUCUAUUAAGAAAUGUUTT against RPE | 0.616 |
| GCUGCUAUCAGUGAACGGATT against LIN7A | -1.39 (active) |
| GCCUCGUUCUGAAGACGAUTT against LIPC | 0.244 |
| GCAGCUGAGUUCUACAAGATT against RAG1 | -1.35 (active) |
| CAUGAUCUCCGGCUACCUATT against SLCO2B1 | 0.289 |
| CCGUUGCUAUGAACAAGUUTT against B4GALT3 | -0.138 |
| ACCUAGAAGUGAACUGUGATT against GP1BA | 0.0803 |

| Sequence | median seed-adjusted z-score |
| --- | --- |
| CAUCCAAGAUUAUAGUGGATT against PNLIP | 0.385 |
| GCGAGAAUCUGUUAGUAAATT against PANK3 | -0.185 |
| GGUUAACCCAGAACGUAAATT against TCP1 | -1.02 (active) |
| CCCAUAUUCGGAUCCAGAATT against PTPN6 | -0.515 |
| CAAGGUCUCCUGUGCUGAATT against MYOG | -0.0972 |
| GAAGGUGUUUCAUACGAAUTT against SIPA1L1 | 0.0925 |
| CCCUCAAUCCAGCACAAAATT against LILRA4 | 0.109 |
| CCAUCAAACUUGCAUCCCUTT against ISX | 1.99 (active) |
| GAAUAGAUUUCAGUAGUAUTT against DDI2 | 1.27 (active) |
| GGAGUACCAUAGAUACAGATT against PPIG | -0.0192 |
| CAUCCAUAAUUGGUGUAAATT against KIF20B | 0 |
| AGACGUACCGAGAGGAGUATT against PLA2G2F | 0.508 |
| CAGUCUGCCGAAGAAGUAATT against CDC2L1 | -1.14 (active) |
| UCACGCUCCUGGACCAUUUTT against SLC6A3 | 0.457 |
| CAUUCAUCAUCCACCCAGATT against MUPCDH | -0.329 |
| GGGAAGCACUGGUCGAAGATT against DTD1 | -1.58 (active) |
| CACCGGUGAGAUUCCCUAUTT against ZNF546 | 0.497 |
| AGCUCAACGUGCUGGAUUATT against PIP5KL1 | -0.819 |
| GGAAGAAUUCAAUACGGCATT against FOXJ2 | -0.627 |
| CAAGGUAGCUCAGCACUGATT against PEX6 | -0.281 |
| GCUUUCUAUCGAUCCUCAATT against ZNF681 | 0.271 |
| CCAAUACACUAGCAGUUAATT against TCP1 | -1.02 (active) |

| Sequence | median seed-adjusted z-score |
| --- | --- |
| GUGUGAUUCUUGGAGCAAATT against PLD2 | -0.743 |
| GGCAAACGAGUGUGCUUCATT against FAM47B | -0.0631 |
| GCACUUACGAUGACCGGCATT against TNFAIP1 | 0.0766 |
| CCUUCAAUGUGGGCUACCATT against DEGS2 | -0.305 |
| GCAAGGAGUAUAACAUGUATT against SKAP1 | -0.00637 |
| CCAGAAAGCUUCAUCCACATT against MC1R | -0.64 |
| GCUACGAGUUUACUAUCUUTT against TNIK | 0.154 |
| CCACGUUCACCAAGAUCUUTT against RBM38 | 0.0358 |
| AGGUCAACACGGAGCUCAATT against CHRM1 | 1.1 (active) |
| GACCAUGAAUUUCAUUGUATT against MYLK3 | 0.316 |
| CAACUUGCCUUGUUAACCATT against ZDHHC2 | 0.133 |
| GACUAGUACUUACGGCUUUTT against RBM15 | -0.409 |
| GCUCCAGUCUUUUCGCAAATT against DSG4 | -0.0211 |
| CAUGAAUCCUUUACAGCAATT against RALB | -0.534 |
| GACAUCGCAUGGUACAAGATT against NFASC | 0.594 |
| GCAUCAGCAUGUCGGUGGATT against ARID3A | -1.11 (active) |
| GCAAUUACAGGCUAGUGAATT against AKAP9 | -1.22 (active) |
| GGUUUUUCCGCCAACUAGATT against CAPS | -1.25 (active) |
| GCCUAGAUGAGCGAAUUUATT against LSM3 | -1.36 (active) |
| AGGUUUAUGUGACCAAGCATT against KCTD8 | 0.0212 |
| CAAGUGUCUAUGUAACGAATT against FBN2 | 0.373 |
| ACAAUAAGCUGGACCUCUATT against TLR9 | -0.0834 |

| Sequence | median seed-adjusted z-score |
| --- | --- |
| AGAUAACAGCAUGGAUUUATT against MMD | 0.193 |
| CCAUCUCCAGUUGUAUUUUTT against CHKA | -0.558 |
| GAACCAUCUCAAUACUAUUTT against DACH2 | -0.00102 |
| GGACGAUGCUGAUACGGUATT against NOP2 | 1.15 (active) |
| ACUCCUCUCUGUUAAUGGATT against LIN7C | 0.021 |
| ACUUCUACAUCAACGACAATT against ALDH4A1 | 0.0362 |
| GCAACGAUCACCUAAAUUATT against NOP2 | 1.15 (active) |
| GGAACAGUCAUGCUGGAUATT against SLC4A7 | 0 |
| CCGUAUGAAUGUAAGUAUUTT against ZNF441 | 0.578 |
| GGACAGAUCUGCAAAGAGATT against CETP | 0 |
| CCCACUACAGAAGACUUAUTT against SLC4A1 | -0.861 |
| CCACUAGUGAAACAACCAATT against PCLO | -0.734 |
| GGAUGGUAGUGUCUGACUUTT against MGLL | 0.288 |
| GCAUCCGAGAUGUGACUAATT against DIS3 | 0.266 |
| CUACUACUUUAAUCCCUAATT against FDFT1 | -0.143 |
| AGCUACCGAUGGAAGAGGATT against CLK3 | -1.11 (active) |
| CGGGUACUGCUACACCUUUTT against SLC22A8 | 0.175 |
| GGAACGCAGUCAGAUUUGATT against CA5B | 0.317 |
| CCACGAACAAUAAUCCCAATT against KCNA3 | 0.213 |
| CGGUUGAAGUGUAGGGAGATT against TCEA1 | 0 |
| GGAGUUUGAGGUAUACCUATT against IL6 | -0.436 |
| GAUUGAAACUGACAAGACATT against DLST | 1.16 (active) |

| Sequence | median seed-adjusted z-score |
| --- | --- |
| GCAACCACCUAUAUCCUCATT against P2RY10 | -0.432 |
| CUUGUCAAGUACGACCUUATT against NINJ1 | -0.061 |
| CUGAUGAUCUACUCAUAUATT against TEKT1 | 0.222 |
| GGAGAAAGAAUGACGAGAATT against TGFBR2 | 0.8 |
| GGAUUAAGCCCUUCGAAGATT against SOCS5 | 0.312 |
| GUUAUUCCCUGUUCUCGAATT against ALDH5A1 | 0.339 |
| GACACGAUUCUUUACCAAATT against CHEK1 | -5.1 (active) |
| CAGAUAUGAUUGGUGUAAATT against CABP1 | -0.192 |
| GUAUCUGACUGACAUCCUUTT against PLCH2 | 0.593 |
| CCAUUGAAGUGGUUAAGAATT against CCNE2 | 0.801 |
| CCCAGAGCUUCAAAGUGUATT against HSD17B1 | -0.569 |
| GAAUUCACUUCAGAGCAAUTT against LMO4 | -0.067 |
| CCUCGACUAUUUUAAGACATT against UBA1 | 1.34 (active) |
| GGACAUAAUGUAUUAUACUTT against DDHD1 | 0 |
| CCAUUAAGAAUGCUAAUAUTT against ABCB10 | -0.1 |
| CCUCAUUGAUCAUCACCGATT against ZNF567 | -0.114 |
| GUCUUAGAAUGUGAACGUATT against CCNL1 | -1.26 (active) |
| AGCAGAAGAAGUUCAAAUATT against P2RX1 | 0.908 |
| CAGCAUACAUGUUUAGUGATT against TRPC6 | -0.527 |
| GAGUGAGAGCUGUAGAAAATT against CREB3 | 0.0509 |
